# PubChem BioAssay (EPA / NIEHS)
# Some structures have more than one record in an assay (separate samples or runs), and their calls can disagree. Activity calls are given as the source filed them. The calls were made as follows: active = hit-call score of the fitted dose curve at least 0.9, where 1 is the maximum; inactive = score below 0.9.
# What was measured:
# [1] = APR_HepG2_CellCycleArrest_24hr: Apredica 24-hour HepG2 Assay for Cell Cycle Arrest (AID 2282905); conditions: imaging, actives raise or lower the signal;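 also: cell cycle arrest scored as ratio of 2N to 4N nuclear DNA content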
# Outline: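 Compounds at 0.39–200 uM (0.5% DMSO) for 24 h, then fixed and Hoechst 33342 stained. Cell-cycle analysis of nuclear DNA content by high-content imaging, fitted bidirectionally versus DMSO.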
# [2] = APR_HepG2_NuclearSize_24hr: Apredica 24-hour HepG2 Assay for Nuclear Size (AID 2282907); conditions: high-content imaging, actives raise or lower the signal
# Outline: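 HepG2 cells exposed 24 h to compounds at 0.39–200 uM (0.5% DMSO), fixed, Hoechst 33342 stained and imaged at 20x; nuclear diameter measured by automated image analysis, fitted bidirectionally against DMSO controls.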
# [3] = APR_HepG2_CellLoss_24hr: Apredica 24-hour HepG2 Assay for Cell Loss (AID 2282908); conditions: high-content imaging;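 as to AC50: fit in both directions so a hit may be cell loss or gain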
# Outline: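 HepG2 cells exposed 24 hr to 0.39–200 uM compound in duplicate at 0.5% v/v final DMSO. Cells fixed in 3.7% formaldehyde and Hoechst 33342-stained. Cell number came from nuclear imaging at 20x. Bidirectional fit versus DMSO.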
# [4] = APR_HepG2_MicrotubuleCSK_24hr: Apredica 24-hour HepG2 Assay for Microtubule CSK Stabilty (AID 2282909); conditions: HepG2 microtubule cytoskeleton imaging, actives raise or lower the signal
# Outline: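 HepG2 cells were treated 24 hr with compound at 0.39–200 uM in duplicate (0.5% DMSO final), then fixed and permeabilized. Alpha-tubulin immunofluorescence was imaged by high-content microscopy, with bidirectional fitting against DMSO and taxol as positive control.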
# [5] = APR_HepG2_MitoMembPot_24hr: Apredica 24-hour HepG2 Assay for Mitochondrial Membrane Potential (AID 2282911); conditions: imaging, actives raise or lower the signal
# Outline: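 Human hepatoma HepG2 cultures received ten compound concentrations up to 200 uM for 24 hr. Membrane-potential dye signal, captured by automated fluorescence microscopy, was scored for gain or loss against DMSO controls.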
# [6] = APR_HepG2_MitoMass_24hr: Apredica 24-hour HepG2 Assay for Mitochondrial Mass (AID 2282912); conditions: high-content imaging, actives raise or lower the signal
# Outline: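 HepG2 cells exposed 24 hr to 0.39–200 uM compound, 0.5% v/v DMSO, in duplicate. Stained before fixation with 250 nM MitoTracker Red CMXRos for 30 min, then imaged at 20x with Hoechst nuclei. Fitted in both directions against DMSO.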
# [7] = APR_HepG2_CellCycleArrest_72hr: Apredica 72-hour HepG2 Assay for Cell Cycle Arrest (AID 2282914); conditions: high-content imaging, actives raise or lower the signal
# Outline: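 Cell cycle arrest in HepG2 was scored from nuclear DNA content after 72 hr compound treatment (0.39–200 uM). Activity, either gain or loss, was fitted against the DMSO baseline.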
# [8] = APR_HepG2_CellLoss_72hr: Apredica 72-hour HepG2 Assay for Cell Loss (AID 2282915); conditions: high-content imaging
# Outline: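 HepG2 cells exposed 72 h to compound at 0.39–200 uM (10 concentrations, duplicate) in 0.5% DMSO. Fixed with 3.7% formaldehyde and Hoechst 33342-stained. Imaged at 20x; nuclear count gives cell number, fitted bidirectionally versus DMSO.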
# [9] = APR_HepG2_P-H2AX_72hr: Apredica 72-hour HepG2 Assay for H2AX Phosphorylation (AID 2282916); conditions: imaging, actives raise or lower the signal;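 also: phospho-histone H2A.x immunostain intensity per cell marking DNA damage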
# Outline: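 HepG2 cells treated 72 h at 0.39–200 uM, 0.5% DMSO final, duplicates. Formaldehyde-fixed, Triton-permeabilised, immunostained for phospho-H2A.x with Hoechst; fluorescence imaged at 20x, bidirectional fit versus DMSO.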
# [10] = APR_HepG2_MitoticArrest_72hr: Apredica 72-hour HepG2 Assay for Mitotic Arrest (AID 2282918); conditions: high-content imaging, actives raise or lower the signal
# Outline: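 Mitotic arrest in HepG2 is scored from phospho-histone H3 staining after 72 hr dosing across 0.39–200 uM, with DMSO at 0.5% v/v. Nuclei are identified by Hoechst 33342 and fluorescence intensity is quantified per cell.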
# [11] = APR_HepG2_MicrotubuleCSK_72hr: Apredica 72-hour HepG2 Assay for Microtubule CSK Stabilty (AID 2282919); conditions: HepG2 microtubule cytoskeleton, high-content imaging, actives raise or lower the signal
# Outline: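 HepG2 cells were exposed 72 hr to compound at 0.39–200 uM in duplicate (0.5% DMSO final), then fixed and permeabilized. Alpha-tubulin immunofluorescence was imaged by high-content microscopy, with bidirectional fitting against DMSO and taxol as positive control.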
# [12] = APR_HepG2_P-H2AX_24hr: Apredica 24-hour HepG2 Assay for H2AX Phosphorylation (AID 2282920); conditions: high-content imaging, actives raise or lower the signal
# Outline: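 Signal comes from a FITC-labeled secondary detecting phospho-histone H2A.x in fixed HepG2 cells, quantified by automated imaging at 20x. Dosing ran 24 hr across 0.39–200 uM with 0.5% v/v DMSO.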
# [13] = APR_HepG2_StressKinase_72hr: Apredica 72-hour HepG2 Assay for Stress Kinase (AID 2282921); conditions: HepG2 stress kinase (phospho-c-Jun) imaging, actives raise or lower the signal
# Outline: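 HepG2 cells treated 72 hr with 0.39–200 uM compound, 0.5% v/v DMSO, duplicate wells. After formaldehyde fixation and Triton permeabilization, stained with anti-phospho-c-Jun (1:500) and Cy3 secondary, imaged at 20x. Fitted in both directions against DMSO.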
# [14] = APR_HepG2_StressKinase_24hr: Apredica 24-hour HepG2 Assay for Stress Kinase (AID 2282922); conditions: HepG2 stress kinase (phospho-c-Jun) imaging, actives raise or lower the signal
# Outline: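 HepG2 cells exposed 24 h to 0.39–200 uM compound in duplicate (0.5% v/v DMSO final). Cells fixed in 3.7% formaldehyde, permeabilized and immunostained for phospho-c-Jun; read by high-content fluorescence imaging, fitted bidirectionally against DMSO.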
# [15] = APR_HepG2_p53Act_72hr: Apredica 72-hour HepG2 Assay for p53 Activation (AID 2282923); conditions: high-content imaging, actives raise or lower the signal;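 also: average cellular p53 protein immunofluorescence intensity in HepG2 cells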
# Outline: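 HepG2 cells exposed 72 h to 0.39–200 uM in 0.5% DMSO, duplicates. Fixed, permeabilized cells immunostained for p53 (Cy5) with Hoechst; imaged at 20x, fluorescence analyzed bidirectionally against DMSO.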
# [16] = APR_HepG2_MitoMass_72hr: Apredica 72-hour HepG2 Assay for Mitochondrial Mass (AID 2282924); conditions: high-content imaging, actives raise or lower the signal;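 also: MitoTracker Red CMXRos stain intensity per cell imaged as mitochondrial mass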
# Outline: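 HepG2 cells dosed 72 hr at 0.39–200 uM (0.5% DMSO), in duplicate. MitoTracker Red CMXRos 250 nM loaded 30 min before formaldehyde fixation; high-content fluorescence imaging, bidirectional fit versus DMSO.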
# [17] = APR_HepG2_MitoMembPot_72hr: Apredica 72-hour HepG2 Assay for Mitochondrial Membrane Potential (AID 2282917); conditions: imaging, actives raise or lower the signal
# Outline: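 HepG2 cells dosed 72 hr with compound at 0.39–200 uM in duplicate, 0.5% v/v DMSO final. Mitochondria stained with 250 nM MitoTracker Red CMXRos for 30 min before formaldehyde fixation, imaged by high-content fluorescence; bidirectional fit versus DMSO.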
structure (smiles),measurement,setting,value
COP(=S)(OC)Oc1ccc(SC)c(C)c1,outcome,[1],inactive
same,outcome,[2],inactive
same,outcome,[3],inactive
same,outcome,[4],inactive
same,outcome,[5],inactive
same,outcome,[6],inactive
same,AC50,[7],54.3 µM (active)
same,outcome,[8],inactive
same,outcome,[9],inactive
same,outcome,[10],inactive
same,outcome,[11],inactive
same,outcome,[12],inactive
same,outcome,[13],inactive
same,outcome,[14],inactive
same,outcome,[15],inactive
same,outcome,[16],inactive
CCS(=O)(=O)c1cccnc1S(=O)(=O)NC(=O)Nc1nc(OC)cc(OC)n1,outcome,[1],inactive
same,outcome,[2],inactive
same,outcome,[3],inactive
same,outcome,[4],inactive
same,outcome,[5],inactive
same,outcome,[6],inactive
same,outcome,[7],inactive
same,outcome,[8],inactive
same,outcome,[9],inactive
same,outcome,[10],inactive
same,outcome,[11],inactive
same,outcome,[12],inactive
same,outcome,[13],inactive
same,outcome,[14],inactive
same,outcome,[15],inactive
same,outcome,[16],inactive
N#CN,outcome,[1],inactive
same,outcome,[2],inactive
same,outcome,[3],inactive
same,outcome,[4],inactive
same,outcome,[5],inactive
same,outcome,[6],inactive
same,outcome,[7],inactive
same,outcome,[8],inactive
same,outcome,[9],inactive
same,outcome,[10],inactive
same,outcome,[11],inactive
same,outcome,[12],inactive
same,outcome,[13],inactive
same,outcome,[14],inactive
same,outcome,[16],inactive
O=C(O)C(F)(F)C(F)(F)C(F)(F)C(F)(F)C(F)(F)C(F)(F)C(F)(F)F,outcome,[1],inactive
same,outcome,[2],inactive
same,outcome,[3],inactive
same,outcome,[4],inactive
same,outcome,[5],inactive
same,outcome,[6],inactive
same,outcome,[7],inactive
same,AC50,[8],108 µM (active)
same,outcome,[8],inactive
same,outcome,[9],inactive
same,outcome,[10],inactive
same,outcome,[11],inactive
same,outcome,[12],inactive
same,outcome,[13],inactive
same,outcome,[14],inactive
same,outcome,[15],inactive
same,outcome,[16],inactive
CCC(C)(C)C(=O)OC1=C(c2ccc(Cl)cc2Cl)C(=O)OC12CCCCC2,AC50,[1],60.2 µM (active)
same,outcome,[2],inactive
same,AC50,[3],137 µM (active)
same,AC50,[4],100 µM (active)
same,outcome,[5],inactive
same,outcome,[6],inactive
same,outcome,[7],inactive
same,AC50,[8],133 µM (active)
same,outcome,[9],inactive
same,outcome,[10],inactive
same,outcome,[11],inactive
same,outcome,[12],inactive
same,outcome,[13],inactive
same,outcome,[14],inactive
same,outcome,[15],inactive
same,outcome,[16],inactive
CCCN(CCOc1c(Cl)cc(Cl)cc1Cl)C(=O)n1ccnc1,AC50,[1],101 µM (active)
same,outcome,[2],inactive
same,AC50,[3],103 µM (active)
same,outcome,[4],inactive
same,outcome,[5],inactive
same,outcome,[6],inactive
same,outcome,[7],inactive
same,AC50,[8],30.8 µM (active)
same,outcome,[9],inactive
same,outcome,[10],inactive
same,AC50,[11],165 µM (active)
same,outcome,[12],inactive
same,outcome,[13],inactive
same,outcome,[14],inactive
same,outcome,[15],inactive
same,outcome,[16],inactive
COC(=O)c1ccccc1S(=O)(=O)NC(=O)Nc1nc(C)nc(OC)n1,outcome,[1],inactive
same,outcome,[2],inactive
same,outcome,[3],inactive
same,outcome,[4],inactive
same,outcome,[5],inactive
same,outcome,[6],inactive
same,outcome,[7],inactive
same,outcome,[8],inactive
same,outcome,[9],inactive
same,outcome,[17],inactive
same,outcome,[10],inactive
same,outcome,[11],inactive
same,outcome,[12],inactive
same,outcome,[13],inactive
same,outcome,[14],inactive
same,outcome,[15],inactive
same,outcome,[16],inactive
